From PubChem BioAssay AID1117284 (Broad Institute, 2014) come the findings set out here.

Each structure is given as a SMILES string. Potency and affinity values are given separately. Activity calls are given as the source filed them.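 Rule for the calls: active = viability signal drop whose fitted half-maximal concentration is at most twice the top valid dose; inconclusive = flat partial drop or unreliable curve fit; inactive = the rest.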

The test can be described thus: lung carcinoma cell viability loss – CellTiter-Glo luminescence, dry powder, set 17, dose response (AID 1117284). Particulars: A549 viability, CellTiter-Glo ATP luminescence, 72 h; series mostly up to 26 µM.
Regarding `C[C@@H](O)C#Cc1ccc2c(c1)O[C@@H](CN(C)Cc1ccncc1)[C@@H](C)CN([C@@H](C)CO)S2(=O)=O`, the result was inactive. `C[C@@H](O)C#Cc1ccc2c(c1)O[C@@H](CN(C)Cc1cccnc1)[C@@H](C)CN([C@@H](C)CO)S2(=O)=O`: the call was inactive. With `C[C@@H](O)C#Cc1ccc2c(c1)O[C@@H](CN(C)S(=O)(=O)c1ccc(-c3ccccc3)cc1)[C@@H](C)CN([C@@H](C)CO)S2(=O)=O` the entry was “inactive”. The result for `C[C@H]1CN([C@@H](C)CO)S(=O)(=O)c2ccc(Br)cc2O[C@H]1CN(C)Cc1ccc(-c2ccccc2)cc1` reads “inactive”. Take `C[C@@H](O)C#Cc1ccc2c(c1)O[C@@H](CN(C)C(=O)c1ccc(-c3ccccc3)cc1)[C@@H](C)CN([C@@H](C)CO)S2(=O)=O`: the compound was called inactive. With `C[C@H](CO)N1C[C@H](C)[C@H](CN(C)Cc2ccc(-c3ccccc3)cc2)Oc2cc(C#C[C@@H](C)O)ccc2S1(=O)=O` the entry was “inactive”; with `CNC[C@@H]1Oc2cc(Br)ccc2S(=O)(=O)N([C@@H](C)CO)C[C@@H]1C`, “inactive”. `CO[C@H]1CN(C)C(=O)c2ccc(NC(=O)c3ccc(F)cc3)cc2OC[C@H](C)N(C(=O)c2ccc(F)cc2)C[C@@H]1C`: the compound was called inactive.
